According to PubChem BioAssay:
Activity calls are given as the source filed them.

test: budding yeast growth changes without added modifier – OD600, strain BY4716, 24 h, basal condition, primary screen (AID 1173); settings: S. cerevisiae BY4716 growth, OD600, 24 h; higher = more signal, called active from +8 up or from −8 down

Structure (SMILES)	z-score
COCCOC(=O)N1C(=O)[C@@]2(c3cc(C#CC4=CCCCC4)ccc31)[C@H](C(=O)NC[C@H](O)c1ccccc1)[C@H]1C(=O)O[C@H](c3ccccc3)[C@H](c3ccccc3)N1[C@@H]2c1ccc(OCCO)cc1	1.61 (inactive)
CCC#CCN(Cc1ccccc1Br)[C@H](/C=C/c1ccccc1)[C@@H](O)Cc1ccccc1	0.238 (inactive)
C=C(CCCC)/C(=C/C[C@@H](OC(=O)c1ccncc1)c1cccc(OCCO)c1)c1cc(C(=O)OC)ccc1OC	0.199 (inactive)
NC(=O)NCC#Cc1ccc2c(c1)[C@]1(C(=O)N2)[C@H](c2ccccc2OCCO)N2[C@H](c3ccccc3)[C@H](c3ccccc3)OC(=O)[C@H]2[C@@H]1C(=O)N1CCN(c2ncccn2)CC1	0.887 (inactive)
O=C1OCC=C[C@H]2OC34C=CCN(Cc5ccccc5)C(=O)[C@H]3N(CCO)C(=O)[C@@H]4[C@@H]12 (stereo partly specified)	-0.999 (inactive)
Cc1ccc(S[C@]2(C(=O)NC(C)C)CC(=O)N(Cc3cc(C(F)(F)F)cc(C(F)(F)F)c3)[C@@H]2c2ccc(CO)cc2I)cc1	-2.86 (inactive)
COc1ccc(C(=O)Nc2ccc(CN3C(=O)[C@]4(O[C@H](CCn5cc(CCO)nn5)[C@@H]([Si](C)(C)c5ccc(OC)cc5)[C@@H]4C)c4ccccc43)cc2)cc1	-5.51 (inactive)
COC(=O)[C@@]1(Cc2ccccc2)[C@H]2c3cc(C(=O)N4CCCC4)n(CCN4CNCC4=O)c3C[C@H]2CN1C(=O)c1ccccc1	0.864 (inactive)
CCCNC(=O)[C@@H]1c2ccccc2C(=O)N(C2CCCCC2)[C@H]1c1ccc(CO)cc1	1.27 (inactive)
CC(C)C[C@@H]1NC(=O)[C@H]2C[C@@H](C(=O)NCCCCCC[N+](C)(C)C)[C@@H](c3ccc(O)cc3)N2C1=O	-0.213 (inactive)
O=C(NCc1ccccc1)[C@@]1(Cc2ccccc2)COC(c2ccc(OCCCO)cc2)=N1	0.0178 (inactive)
C=CCN1C(=O)[C@@]2(Cc3ccccc3)N=C(c3ccc(OCCCO)cc3)O[C@H]2c2ccccc21	-2.11 (inactive)
COCCCNC(=O)[C@@H]1c2ccccc2C(=O)N(CC23CC4CC(CC(C4)C2)C3)[C@H]1c1ccc(CO)cc1	-0.323 (inactive)
[N-]=[N+]=NCc1ccccc1[C@H]1OC(c2ccc(OCCCO)cc2)=N[C@@]1(Cc1ccccc1N=[N+]=[N-])C(=O)NCc1ccccc1	0.745 (inactive)
O=C1C2C=CC(C(O)c3ccccc3)N(n3cnnc3)C2C(=O)N1Cc1ccccc1 (stereo unspecified)	-0.0402 (inactive)
CCCC[C@@H]1C[C@H]1[C@@H](NC(=O)c1ccccc1)c1ccccc1C(F)(F)F	0.66 (inactive)
COc1ccc(CCN2C(=O)[C@@]3(c4ccc([N+](=O)[O-])cc4)CC(=O)N(CC45CC6CC(CC(C6)C4)C5)[C@@H]3c3ccc(CO)cc32)cc1	-0.12 (inactive)
O=C1O[C@@H](c2ccccc2)[C@@H](c2ccccc2)N2[C@@H](c3ccc(OCCO)cc3)[C@]3(C(=O)Nc4ccc(C#CCCO)cc43)[C@@H](C(=O)N3CCN(c4ncccn4)CC3)[C@H]12	1.35 (inactive)

Structure (SMILES)	z-score
Cc1ccc(S[C@]2(C(=O)NC(C)C)CC(=O)N(C3Cc4ccccc4C3)[C@@H]2c2ccc(CO)cc2)cc1	-0.0445 (inactive)
O=C1O[C@H](c2ccccc2)[C@H](c2ccccc2)N2[C@H]1[C@@H](C(=O)Nc1nc3ccccc3s1)[C@]1(C(=O)Nc3ccc(C#CC4=CCCCC4)cc31)[C@H]2c1ccccc1OCCO	1.86 (inactive)
C=CC[C@]1(C(=O)O)N=C(c2ccc(OCCCO)cc2)O[C@H]1c1ccccc1N=[N+]=[N-]	-0.761 (inactive)
CCOC(=O)C1=C[C@@H](c2ccccc2)N(S(=O)(=O)c2ccc(C)cc2)[C@H]1c1ccc(F)cc1	1.87 (inactive)
C=CCC(OC(C)=O)[C@@H]1[C@@H](N(Cc2cccc3ccccc23)C(=O)c2ccc(C)cc2)c2cc(OCCCO)ccc2N1C(=O)c1ccc(-c2ccccc2)cc1 (stereo partly specified)	-0.93 (inactive)
COc1ccc(-c2cc3c(c(-c4ccccc4)n2)[Si](C(C)C)(C(C)C)O[C@H]3c2ccccc2)cn1	0.509 (inactive)
Cc1ccc(S[C@]2(C(=O)O)CC(=O)N(Cc3cc(C(F)(F)F)cc(C(F)(F)F)c3)[C@@H]2c2ccc(CO)cc2I)cc1	-3.06 (inactive)
O=C1O[C@H](c2ccccc2)[C@H](c2ccccc2)N2[C@H]1[C@@H](C(=O)Nc1nc3ccccc3s1)[C@]1(C(=O)Nc3ccc(C#CC4(O)CCCCCC4)cc31)[C@H]2c1ccc(O)cc1	-0.945 (inactive)
O=C1C2C=CC(C(O)C#Cc3ccccc3)N(Nc3ccccc3)C2C(=O)N1c1ccccc1 (stereo unspecified)	-3.55 (inactive)
CN1C(=O)C2C=CC(C(O)C3CC=CCC3)N(Nc3ccccc3)C2C1=O (stereo unspecified)	0.122 (inactive)
COCCCNC(=O)[C@@]1(c2ccc([N+](=O)[O-])cc2)CC(=O)N(C2CCCCC2)[C@@H]1c1ccc(CO)cc1	-0.27 (inactive)
Cc1ccccc1C(O)C1C=CC2C(=O)N(c3ccccc3)C(=O)C2N1Nc1ccc(C#N)cc1 (stereo unspecified)	-0.257 (inactive)
CCOC(=O)C[C@H]1[C@H](OC(=O)Cc2ccc3c(c2)OCO3)[C@@H](NC(=O)c2ccc3ccccc3c2)c2cc(OCCCO)ccc2N1C(=O)Cc1ccc(OC)cc1	-0.566 (inactive)
COC(=O)[C@@]1(Cc2ccccc2CN=[N+]=[N-])N=C(c2ccc(OCCCO)cc2)O[C@H]1c1ccccc1N=[N+]=[N-]	1.49 (inactive)
O=C/C=C/c1ccc(/C=C/c2ccccc2)cc1	-16.4 (active)
CC(C)NC(=O)[C@@]1(Cc2ccccc2I)c2ccccc2C(=O)N(C2CCCCC2)[C@H]1c1ccc(CO)cc1	-0.557 (inactive)
C=CCC(OC(C)=O)[C@@H]1[C@@H](N(Cc2cccc3ccccc23)C(=O)Cc2ccc(F)cc2)c2cc(OCCCO)ccc2N1C(=O)Cc1ccc2ccccc2c1 (stereo partly specified)	0.595 (inactive)
CCCC=C(CCC)[C@@H](NC(=O)c1ccc(C(F)(F)F)cc1)c1ccccc1	0.79 (inactive)
